Source: PubChem BioAssay (Tox21)
Values without a mark were called inactive. Results filed as inconclusive are left out. Where a call stands in place of a potency, no number is given. The source made the active and inactive calls. The call rests on the fitted dose curve; in most records, active means well fitted curve in the direction sought with a large enough effect in the repeat runs; inconclusive means weak or mixed curves; inactive means no such curve, though single readings can be large; an effect the other way counts as inactive or inconclusive.

Legend:
[1] = Caspase-3/7 induction in HepG2 cells by small molecules, qHTS assay (AID 1346978); further: nearly all actives have a fitted effect of over 15% in size
Procedure, shortened: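 Wild-type HepG2 cells (2,000/well) were settled 5 h at 37 C, 5% CO2, then exposed to compounds in DMSO for 17 h. Caspase-3/7 activity was read by luminescence 30 min after adding Caspase-Glo 3/7 reagent at room temperature.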

[2] = Caspase-3/7 induction in CHO-K1 cells by small molecules, qHTS cell viability counter screen (AID 1346979); further: nearly all actives have a fitted effect of over 35% in size
Procedure, shortened: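 Following a 5hr settling period, CHO-K1 cells at 1,500 per well received DMSO-dissolved compounds. Cell viability was quantified 16hr later by CellTiter-Fluor fluorescence, measured after 1hr with reagent at 37C.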

[3] = Caspase-3/7 induction in CHO-K1 cells by small molecules, qHTS assay (AID 1346980); further: nearly all actives have a fitted effect of over 15% in size
Procedure, shortened: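 Wild-type cells were seeded at 1,500 per well and settled 5 hr at 37 C, 5% CO2, then exposed to DMSO-dissolved compounds for 17 hr. Caspase-Glo 3/7 reagent was added, and luminescence was read after 30min at room temperature.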

[4] = Caspase-3/7 induction in HepG2 cells by small molecules, qHTS cell viability counter screen (AID 1346981); further: series mostly up to about 92 µM; nearly all actives have a fitted effect of over 30% in size
Procedure, shortened: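 The parent HepG2 line is plated at 2,000 cells per well and rested 5 hr before compound pinning from DMSO stocks. Following a 16-hr treatment at 37 C, a fluorogenic live-cell substrate (CellTiter-Fluor) reports viability after 1 hr.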

[5] = biological target: Cytochrome P450 2C19 (Homo sapiens) (UniProt P33261); test: Cytochrome P450 Family 2 Subfamily C Member 19 (CYP2C19) small molecule antagonists: luciferase reporter qHTS assay (AID 1671197); further: nearly all actives have a fitted effect of over 65% in size; further: potency means the concentration at half of the fitted maximal effect
Procedure, shortened: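 Quantitative high-throughput screen of the Tox21 library using CYP2C19 with proluciferin substrate. Reaction: NADPH regeneration, 37C, 1 h, after 10 min compound preincubation at room temperature. Readout: luminescence.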

[6] = biological target: Cytochrome P450 2C9 (Homo sapiens) (UniProt P11712); test: Cytochrome P450 Family 2 Subfamily C Member 9 (CYP2C9) small molecule antagonists: luciferase reporter qHTS assay (AID 1671198); further: nearly all actives have a fitted effect of over 50% in size; further: potency means the concentration at half of the fitted maximal effect
Procedure, shortened: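 CYP2C9 activity was measured with a P450-Glo proluciferin substrate. Enzyme–substrate mix was held with compound for 10 min at room temperature, then NADPH regeneration solution was added for 1 h at 37C. Luciferin product was read as luminescence.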

[7] = biological target: Cytochrome P450 1A2 (Homo sapiens) (UniProt P05177); test: Cytochrome P450 Family 1 Subfamily A Member 2 (CYP1A2) small molecule antagonists: luciferase reporter qHTS assay (AID 1671199); further: nearly all actives have a fitted effect of over 50% in size; further: potency means the concentration at half of the fitted maximal effect
Procedure, shortened: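 Quantitative high-throughput format using the P450-Glo CYP1A2 system. Reaction initiated by NADPH regeneration solution, 1 h at room temperature, then stopped with detection reagent; luminescence measured 20 min later.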

[8] = biological target: Voltage-gated inwardly rectifying potassium channel KCNH2 (Homo sapiens) (UniProt Q12809); test: Human Ether-a-go-go-Related Gene (hERG) channel small molecule antagonists: fluorescence cell-based qHTS assay (AID 1671200);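 further: hERG-expressing U2OS cells given a thallium stimulus after FluxOR II dye loading; series mostly up to about 77 µM; nearly all actives have a fitted effect of over 50% in size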
Procedure, shortened: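 In this thallium-flux screen, overnight-cultured U2OS cells bearing the channel are dye-loaded in darkness for an hour, rested 10 min at room temperature, and then monitored kinetically at 480/540 nm for two minutes post-stimulus.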

[9] = biological target: Cytochrome P450 3A4 (Homo sapiens) (UniProt P08684); test: Cytochrome P450 Family 3 Subfamily A Member 4 (CYP3A4) small molecule antagonists: luciferase reporter qHTS assay (AID 1671201); further: nearly all actives have a fitted effect of over 50% in size; further: potency means the concentration at half of the fitted maximal effect
Procedure, shortened: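 CYP3A4 activity was followed with a P450-Glo proluciferin substrate. Test compounds in DMSO were preincubated 10 min; NADPH regeneration then ran 1 h, and light output was read 20 min after detection reagent.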

[10] = biological target: Nuclear receptor subfamily 1 group I member 2 (Homo sapiens) (UniProt O75469); test: CYP3A4 induction through human pregnane X receptor (PXR) by small molecules, qHTS assay (AID 1346984); further: nearly all actives have a fitted effect of over 40% in size; further: potency means the concentration at half of the fitted maximal effect
Procedure, shortened: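 Human PXR activation is tracked via CYP3A4 promoter-luciferase in DPX-2 (HepG2) cells. Compounds treat cells for 24hr at 37C, and luminescence is read after One-Glo.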

[11] = biological target: Nuclear receptor subfamily 1 group I member 2 (Homo sapiens) (UniProt O75469); test: Human pregnane X receptor (PXR) activation by small molecules, qHTS assay (AID 1346985); further: potency means the concentration at half of the fitted maximal effect; nearly all actives have a fitted effect of over 40% in size
Procedure, shortened: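 DPX-2 cells (HepG2 co-transfected with a PXR response element and a CYP3A4-promoter luciferase construct) were seeded at 2,000 per well, rested 5 hr at 37C, then exposed to DMSO-dissolved compounds for 24 hr. Activation was read as luciferase luminescence.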

[12] = biological target: Cytochrome P450 2D6 (Homo sapiens) (UniProt P10635); test: Cytochrome P450 Family 2 Subfamily D Member 6 (CYP2D6) small molecule antagonists: luciferase reporter qHTS assay (AID 1671196); further: nearly all actives have a fitted effect of over 50% in size; further: potency means the concentration at half of the fitted maximal effect
Procedure, shortened: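 Quantitative HTS of Tox21 chemicals against CYP2D6 using a luminescent proluciferin substrate. After NADPH addition, 1 h room-temperature reaction; luminescence recorded 20 min post detection reagent.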

[13] = biological target: Nuclear receptor subfamily 1 group I member 2 (Rattus norvegicus) (UniProt Q9R1A7); test: Rat pregnane X receptor (rPXR) activation by small molecules, qHTS assay (AID 1346983); details: rPXR luciferase reporter cells, One-Glo luminescence, 24 h; max activation: hits give high values; further: nearly all actives have a fitted effect of over 20% in size
Procedure, shortened: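 Cell-based rPXR luciferase reporter assay, 2,000 cells per well, rested 5hr at 37 C before compound addition in DMSO, then 24 hr at 37 C. One-Glo reagent was added and luminescence read after 30 min at room temperature.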

Cytochrome P450 3A4 (Homo sapiens), sequence (P08684 whole entry, looked up): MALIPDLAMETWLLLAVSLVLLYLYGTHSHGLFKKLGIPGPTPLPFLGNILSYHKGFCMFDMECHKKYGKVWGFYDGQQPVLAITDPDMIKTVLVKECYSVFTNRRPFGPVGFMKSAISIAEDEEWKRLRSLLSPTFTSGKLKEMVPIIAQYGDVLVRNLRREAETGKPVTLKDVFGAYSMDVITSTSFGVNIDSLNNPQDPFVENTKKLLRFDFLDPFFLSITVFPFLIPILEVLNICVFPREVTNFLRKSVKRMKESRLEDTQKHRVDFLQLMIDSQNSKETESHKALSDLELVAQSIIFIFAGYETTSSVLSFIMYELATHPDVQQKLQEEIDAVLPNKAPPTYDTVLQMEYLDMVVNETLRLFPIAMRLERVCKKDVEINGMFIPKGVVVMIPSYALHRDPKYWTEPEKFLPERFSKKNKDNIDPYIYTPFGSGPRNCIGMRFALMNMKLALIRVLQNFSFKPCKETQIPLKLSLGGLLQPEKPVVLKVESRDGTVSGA
Cytochrome P450 1A2 (Homo sapiens), sequence (P05177 whole entry, looked up): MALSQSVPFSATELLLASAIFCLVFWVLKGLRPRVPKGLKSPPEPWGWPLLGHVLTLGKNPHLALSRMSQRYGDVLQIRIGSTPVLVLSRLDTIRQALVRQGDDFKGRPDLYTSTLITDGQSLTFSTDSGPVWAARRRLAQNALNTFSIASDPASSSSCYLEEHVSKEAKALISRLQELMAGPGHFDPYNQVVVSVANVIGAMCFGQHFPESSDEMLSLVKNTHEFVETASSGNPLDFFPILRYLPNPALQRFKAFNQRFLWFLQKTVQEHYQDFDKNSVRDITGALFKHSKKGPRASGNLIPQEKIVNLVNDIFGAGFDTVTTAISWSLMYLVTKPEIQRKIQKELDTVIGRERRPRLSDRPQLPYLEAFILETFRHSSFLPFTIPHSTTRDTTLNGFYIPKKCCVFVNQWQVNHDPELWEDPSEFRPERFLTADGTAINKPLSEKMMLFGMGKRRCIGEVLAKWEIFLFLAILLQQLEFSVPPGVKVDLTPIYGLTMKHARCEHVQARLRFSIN
Cytochrome P450 2C9 (Homo sapiens), sequence (P11712 whole entry, looked up): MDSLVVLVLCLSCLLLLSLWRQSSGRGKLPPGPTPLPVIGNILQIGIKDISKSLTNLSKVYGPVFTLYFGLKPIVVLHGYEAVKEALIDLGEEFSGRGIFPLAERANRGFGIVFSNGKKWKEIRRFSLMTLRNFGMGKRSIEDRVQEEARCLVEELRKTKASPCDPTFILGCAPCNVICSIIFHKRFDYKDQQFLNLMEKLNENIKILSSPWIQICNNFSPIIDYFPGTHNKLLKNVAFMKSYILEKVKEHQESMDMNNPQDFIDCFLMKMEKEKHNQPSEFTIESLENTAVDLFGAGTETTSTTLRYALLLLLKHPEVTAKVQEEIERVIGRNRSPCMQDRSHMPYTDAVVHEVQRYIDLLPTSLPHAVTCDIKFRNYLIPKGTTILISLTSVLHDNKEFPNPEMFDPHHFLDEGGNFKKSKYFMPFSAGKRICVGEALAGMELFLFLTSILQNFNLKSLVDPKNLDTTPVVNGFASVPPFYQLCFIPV
Cytochrome P450 2C19 (Homo sapiens), sequence (P33261 whole entry, looked up): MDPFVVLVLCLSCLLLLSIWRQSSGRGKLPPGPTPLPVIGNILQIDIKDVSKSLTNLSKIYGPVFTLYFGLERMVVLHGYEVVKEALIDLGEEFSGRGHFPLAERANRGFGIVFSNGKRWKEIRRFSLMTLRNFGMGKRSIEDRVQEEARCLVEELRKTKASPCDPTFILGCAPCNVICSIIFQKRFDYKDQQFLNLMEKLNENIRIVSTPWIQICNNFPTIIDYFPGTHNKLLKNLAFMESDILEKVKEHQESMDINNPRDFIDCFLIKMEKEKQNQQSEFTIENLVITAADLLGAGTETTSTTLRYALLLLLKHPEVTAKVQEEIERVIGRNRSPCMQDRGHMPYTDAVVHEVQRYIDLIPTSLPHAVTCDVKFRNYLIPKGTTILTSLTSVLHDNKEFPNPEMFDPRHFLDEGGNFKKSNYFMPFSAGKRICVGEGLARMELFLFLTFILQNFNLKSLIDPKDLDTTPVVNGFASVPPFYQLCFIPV
Cytochrome P450 2D6 (Homo sapiens), sequence (P10635 whole entry, looked up): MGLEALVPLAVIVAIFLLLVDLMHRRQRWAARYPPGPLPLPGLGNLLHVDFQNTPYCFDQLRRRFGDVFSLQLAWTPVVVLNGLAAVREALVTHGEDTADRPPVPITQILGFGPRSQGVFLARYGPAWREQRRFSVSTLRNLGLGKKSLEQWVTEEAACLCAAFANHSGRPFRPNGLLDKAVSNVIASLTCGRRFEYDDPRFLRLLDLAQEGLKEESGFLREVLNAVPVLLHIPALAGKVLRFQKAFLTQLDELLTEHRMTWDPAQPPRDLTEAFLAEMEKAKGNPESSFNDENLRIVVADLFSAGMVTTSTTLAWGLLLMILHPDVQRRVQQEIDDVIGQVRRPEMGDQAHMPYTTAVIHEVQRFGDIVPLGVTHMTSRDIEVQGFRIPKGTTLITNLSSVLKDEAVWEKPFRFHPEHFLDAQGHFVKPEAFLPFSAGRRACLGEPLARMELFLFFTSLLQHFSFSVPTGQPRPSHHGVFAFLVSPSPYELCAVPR
Voltage-gated inwardly rectifying potassium channel KCNH2 (Homo sapiens), sequence (Q12809 whole entry, looked up): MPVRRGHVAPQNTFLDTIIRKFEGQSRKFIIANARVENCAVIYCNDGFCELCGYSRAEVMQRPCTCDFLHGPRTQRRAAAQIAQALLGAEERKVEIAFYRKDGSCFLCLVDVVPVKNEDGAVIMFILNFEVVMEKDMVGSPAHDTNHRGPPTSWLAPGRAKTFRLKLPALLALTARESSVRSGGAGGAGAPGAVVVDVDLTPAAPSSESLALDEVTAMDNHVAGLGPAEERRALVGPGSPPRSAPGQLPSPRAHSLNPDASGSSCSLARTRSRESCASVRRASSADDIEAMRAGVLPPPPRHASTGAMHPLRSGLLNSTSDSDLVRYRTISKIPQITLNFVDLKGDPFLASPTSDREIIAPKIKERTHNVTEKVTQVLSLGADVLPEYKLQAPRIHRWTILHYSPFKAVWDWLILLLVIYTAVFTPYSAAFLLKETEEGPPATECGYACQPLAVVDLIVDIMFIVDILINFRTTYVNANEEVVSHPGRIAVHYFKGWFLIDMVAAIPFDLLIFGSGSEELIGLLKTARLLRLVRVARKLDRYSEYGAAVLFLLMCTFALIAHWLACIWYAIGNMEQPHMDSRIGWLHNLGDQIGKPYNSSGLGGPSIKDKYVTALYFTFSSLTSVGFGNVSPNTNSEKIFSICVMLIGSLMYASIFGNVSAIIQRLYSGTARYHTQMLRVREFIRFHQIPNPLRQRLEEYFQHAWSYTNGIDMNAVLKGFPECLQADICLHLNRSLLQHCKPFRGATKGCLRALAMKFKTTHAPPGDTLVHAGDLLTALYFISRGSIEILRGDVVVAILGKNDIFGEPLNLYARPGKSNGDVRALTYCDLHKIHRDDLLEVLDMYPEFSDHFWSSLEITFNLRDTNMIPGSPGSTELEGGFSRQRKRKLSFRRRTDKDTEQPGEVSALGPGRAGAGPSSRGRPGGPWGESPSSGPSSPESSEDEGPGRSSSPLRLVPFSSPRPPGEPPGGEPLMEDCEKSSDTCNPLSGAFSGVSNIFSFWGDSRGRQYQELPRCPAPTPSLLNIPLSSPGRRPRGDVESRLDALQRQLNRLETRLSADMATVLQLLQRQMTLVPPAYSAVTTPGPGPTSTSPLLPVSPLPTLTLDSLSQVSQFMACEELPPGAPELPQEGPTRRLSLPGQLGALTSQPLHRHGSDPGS
Nuclear receptor subfamily 1 group I member 2 (Rattus norvegicus), sequence (Q9R1A7 whole entry, looked up): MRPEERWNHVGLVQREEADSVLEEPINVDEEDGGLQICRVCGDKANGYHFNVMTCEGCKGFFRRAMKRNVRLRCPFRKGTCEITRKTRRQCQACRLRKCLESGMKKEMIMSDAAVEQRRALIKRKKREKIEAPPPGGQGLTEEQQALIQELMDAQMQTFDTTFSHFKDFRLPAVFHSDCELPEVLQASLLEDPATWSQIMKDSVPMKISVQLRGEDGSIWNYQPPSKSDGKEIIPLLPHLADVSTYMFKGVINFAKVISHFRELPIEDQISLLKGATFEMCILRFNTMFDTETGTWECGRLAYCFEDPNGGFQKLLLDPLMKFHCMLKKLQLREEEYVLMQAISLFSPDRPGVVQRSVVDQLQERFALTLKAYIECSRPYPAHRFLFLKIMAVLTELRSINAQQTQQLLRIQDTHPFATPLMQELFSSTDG

Structure (SMILES)	outcome [1]	Potency [2]	Potency [3]	Potency [4]	Potency [5]	Potency [6]	Potency [7]	Potency [8]	Potency [9]	Potency [10]	Potency [11]	Potency [12]	max activation [13] [%]
CC(=O)CC(=O)c1ccccc1	inactive	inactive	inactive	inactive	31.9 µM (active)	35.8 µM (active)	40.2 µM (active)	inactive	63.7 µM (active)				
CN1CCN(C2=Nc3ccccc3Sc3ccc(Cl)cc32)CC1	inactive	inactive	inactive	inactive	21.9 µM (active)		inactive			22.4 µM (active)	25.1 µM (active)	15.5 µM (active)	
CCN(CC)CCOC(=O)C1(c2ccccc2)CCCC1	inactive	inactive	inactive	inactive		inactive		inactive		inactive		1.38 µM (active)	1.06
N[C@H]1C(O)O[C@H](CO)[C@H](O)[C@@H]1O (stereo not given in full)	inactive	inactive	inactive	inactive	inactive	inactive	inactive		inactive			inactive	
CCCC(C)C	inactive	inactive	inactive	inactive	71.7 µM (active)		63.9 µM (active)	inactive	inactive			inactive	
CCCCOC(O)CC (stereo not given)	inactive	inactive	inactive	inactive	inactive	inactive	inactive		inactive			inactive	
CC1CCc2cc(F)cc3c(=O)c(C(=O)O)cn1c23 (stereo not given)	inactive	inactive	inactive	inactive		inactive	inactive	inactive				inactive	
COc1ccc([C@@H]2Sc3ccccc3N(CCN(C)C)C(=O)[C@@H]2OC(C)=O)cc1	inactive	inactive	inactive	inactive	inactive	inactive	inactive						-0.277
